From PubChem BioAssay (NCI)
“And” between values parts separate entries of the source, which are not always exact repeats. Equal values may be shown once. About 79,000 compounds went through this panel and 15% of them were active in at least one assay; those are over-represented in the sample as a whole. Some compounds were tested as several samples or in several runs, with calls that do not always agree. The source made the active and inactive calls. Cut-off read from the data, not from the text of the source: active = growth inhibition above about 70%; inactive = the rest.

How the values were obtained:
[1] = NCI Yeast Anticancer Drug Screen. Data for the rad50 strain (AID 155);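 note: 0% = growth of vehicle-only cultures of the same strain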; settings: S. cerevisiae rad50 strain growth inhibition, stronger effect = higher value
Summary of the method: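 Genetically altered yeast (DNA repair pathway); compound treatment; growth inhibition vs vehicle ctrl.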

[2] = NCI Yeast Anticancer Drug Screen. Data for the mec2-1 strain (AID 157); settings: S. cerevisiae mec2-1 strain, stronger effect = higher value
Summary of the method: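 Strain: mec2-1 (DNA repair/cell cycle alteration). Compound exposure, then growth measured; inhibition expressed relative to vehicle.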

[3] = NCI Yeast Anticancer Drug Screen. Data for the sgs1 mgt1 strain (AID 161);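 note: 0% = growth of cultures given vehicle only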; settings: S. cerevisiae sgs1 mgt1 strain, stronger effect = higher value
Summary of the method: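 Inhibition of yeast growth, normalised to vehicle-treated controls, is reported for a strain bearing genetic alterations in DNA damage repair.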

[4] = NCI Yeast Anticancer Drug Screen. Data for the cln2 rad14 strain (AID 165);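 note: 0% = growth equal to vehicle treated cultures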; settings: S. cerevisiae cln2 rad14 strain, stronger effect = higher value
Summary of the method: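 Compounds are applied to the cln2 rad14 yeast strain, and growth is then compared with that of vehicle-treated cultures to give inhibition.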

[5] = NCI Yeast Anticancer Drug Screen. Data for the bub3 strain (AID 167); settings: S. cerevisiae bub3 mutant strain, stronger effect = higher value
Summary of the method: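 Yeast carrying a defined mutation is treated with each compound, and growth is compared with that of vehicle-exposed cells to give inhibition.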

[6] = NCI Yeast Anticancer Drug Screen. Data for the mlh1 rad18 strain (AID 175); settings: S. cerevisiae mlh1 rad18 strain growth inhibition, stronger effect = higher value
Summary of the method: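 Read-out is yeast growth inhibition, calculated against vehicle-only controls. The compound was applied to a strain engineered with DNA damage repair alterations.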

[7] = at 5.0 µM (retest, dose inferred, filed as 0.5)
[8] = at 50.0 µM (retest, dose inferred, filed as 5.0)

Measured: growth inhibition

COc1cc2c(cc1OC)C(Cc1c3ccccc3cc3ccccc13)N(C)CC2 (stereo not given)
active: [3]; at 50.0 µM 93.1% | [6]; at 50.0 µM 99.4%
inactive: [1]; [7] 4% | [1]; [8] 41% | [1]; at 50.0 µM 16.2% | [2]; [7] -18% | [2]; [8] 43% | [2]; at 50.0 µM 14.8% | [3]; [7] 1% | [3]; [8] 50% | [4]; [7] 0% | [4]; [8] 3% | [4]; at 50.0 µM 62.5% | [5]; [7] 0% | [5]; [8] 15% | [5]; at 50.0 µM 58.3% | [6]; [7] 3% | [6]; [8] 56%

CCN(CC)CCC(=O)/C=C/c1ccccc1
99.5% (active) and 28.6% (inactive): [3]; at 50.0 µM
99.6% (active) and 56.1% (inactive): [2]; at 50.0 µM
99.3% (active) and 6.75% (inactive): [4]; at 50.0 µM
active: [1]; [8] 95% | [2]; [8] 100% | [3]; [8] 100% | [4]; [8] 97% | [5]; [8] 99% | [6]; [8] 99%
99.3% (active) and 29.2% (inactive): [1]; at 50.0 µM
99.5% (active) and 49.5% (inactive): [5]; at 50.0 µM
99.3% (active) and 36% (inactive): [6]; at 50.0 µM
inactive: [1]; [7] 31% | [2]; [7] 27% | [3]; [7] 60% | [4]; [7] 42% | [5]; [7] 58% | [6]; [7] 32%

COc1cc(O)c2c(c1)C(=O)c1cc3c(c(O)c1C2=O)C(OC1OC(C)C(OC)C(O)C1OC)C(OC)C(C)(O)C3=O (stereo not given)
inactive: [2]; [7] 24% | [3]; [7] 20% | [4]; [7] 22% | [5]; [7] -6% | [6]; [7] 29%
active: [1]; [7] 81% | [1]; [8] 98% | [1]; at 50.0 µM 98.8% and 90.6% | [2]; [8] 98% | [2]; at 50.0 µM 99.2% and 93% | [3]; [8] 98% | [3]; at 50.0 µM 99.5% and 92.3% | [4]; [8] 98% | [4]; at 50.0 µM 98.3% and 89.2% | [5]; [8] 98% | [5]; at 50.0 µM 99% and 90.5% | [6]; [8] 96% | [6]; at 50.0 µM 99.2% and 90.9%

O=C(NCCCCCCNC(=O)n1cc(F)c(=O)[nH]c1=O)NCCCOCCOCCOCCOCCOCCOCCOCCOCCOCCOCCOCCOCCOCCOCCOCCOCCOCCOCCOCCOCCOCCCNC(=O)C(O)C(O)C(OC1OC(CO)C(O)C(O)C1O)C(O)CO (stereo not given)
inactive: [1]; [7] 11% | [2]; [7] 7% | [3]; [7] 30% | [4]; [7] 16% | [4]; [8] -5% | [4]; at 50.0 µM 27.1% | [5]; [7] 1% | [5]; [8] 4% | [5]; at 50.0 µM 48.4% | [6]; [7] 19% | [6]; at 50.0 µM -10.2%
active: [1]; [8] 95% | [1]; at 50.0 µM 74.3% | [2]; [8] 78% | [2]; at 50.0 µM 89% | [3]; [8] 81% | [3]; at 50.0 µM 81.5% | [6]; [8] 97%

c1ccc(C2=NC(c3ccccc3)=NS(S3=NC(c4ccccc4)=NC(c4ccccc4)=N3)=N2)cc1 (stereo not given)
inactive: [1]; [7] 27% | [2]; [7] 5% | [3]; [7] 20% | [4]; [7] 20% | [4]; at 50.0 µM 43% | [5]; [7] 30% | [5]; at 50.0 µM 38% | [6]; [7] 18%
active: [1]; [8] 94% | [1]; at 50.0 µM 74.7% | [2]; [8] 98% | [2]; at 50.0 µM 75.2% | [3]; [8] 98% | [3]; at 50.0 µM 82.7% | [4]; [8] 94% | [5]; [8] 97% | [6]; [8] 97% | [6]; at 50.0 µM 92.3%

NC(=O)c1cc(Br)cc(Br)c1O
active: [1]; [8] 79% | [2]; [8] 86% | [2]; at 50.0 µM 75.1% | [3]; [8] 90% | [4]; [8] 87% | [4]; at 50.0 µM 94.5% | [5]; [8] 77% | [5]; at 50.0 µM 89.8% | [6]; [8] 85% | [6]; at 50.0 µM 79.6%
inactive: [1]; [7] 14% | [1]; at 50.0 µM 62.2% | [2]; [7] -13% | [3]; [7] 9% | [3]; at 50.0 µM 48.5% | [4]; [7] 5% | [5]; [7] 1% | [6]; [7] -10%

Oc1c(Cl)c(Cl)c(Cl)c2ccccc12
inactive: [3]; [7] 38% | [3]; [8] 34% | [4]; [7] 39% | [4]; at 50.0 µM 53.4%
active: [1]; [7] 84% | [1]; [8] 95% | [1]; at 50.0 µM 95.5% | [2]; [7] 79% | [2]; [8] 98% | [2]; at 50.0 µM 96.8% | [3]; at 50.0 µM 95.9% | [4]; [8] 94% | [5]; [7] 92% | [5]; [8] 93% | [5]; at 50.0 µM 91.2% | [6]; [7] 87% | [6]; [8] 98% | [6]; at 50.0 µM 96.7%

CCOP(=O)(OCC)C(C)(CC)NC(=O)C(C(F)(F)F)C(F)(F)F (stereo not given)
inactive: [1]; [7] 21% | [1]; [8] 21% | [1]; at 50.0 µM -5.45% and 2.5% | [2]; [7] 23% | [2]; [8] 13% | [2]; at 50.0 µM -14.8% and 4% | [3]; [7] 16% | [3]; [8] 13% | [3]; at 50.0 µM -8.75% and -2.6% | [4]; [7] 18% | [4]; [8] 24% | [4]; at 50.0 µM 5.65% and -1.65% | [5]; [7] 20% | [5]; [8] 19% | [5]; at 50.0 µM -4.95% and -8.05% | [6]; [7] 23% | [6]; [8] 18% | [6]; at 50.0 µM 8.65% and -16.8%

BrC(c1cccc2ccccc12)c1cccc2ccccc12
inactive: [1]; [7] 23% | [2]; [7] 20% | [3]; [7] 1% | [4]; [7] 0% | [5]; [7] -6% | [6]; [7] 18%
active: [1]; [8] 97% | [1]; at 50.0 µM 95.5% | [2]; [8] 97% | [2]; at 50.0 µM 94.7% | [3]; [8] 96% | [3]; at 50.0 µM 94.8% | [4]; [8] 94% | [4]; at 50.0 µM 92.8% | [5]; [8] 96% | [5]; at 50.0 µM 94.2% | [6]; [8] 95% | [6]; at 50.0 µM 95%

CCCC1=CCCC1
inactive: [1]; [7] 2% | [1]; [8] 8% | [2]; [7] 2% | [2]; [8] -6% | [3]; [7] -1% | [3]; [8] 1% | [3]; at 50.0 µM 50.9% | [4]; [7] 0% | [4]; [8] 2% | [4]; at 50.0 µM 50% | [5]; [7] 1% | [5]; [8] 1% | [6]; [7] 0% | [6]; [8] 5% | [6]; at 50.0 µM 50.2%
active: [1]; at 50.0 µM 91.1% | [2]; at 50.0 µM 92.5% | [5]; at 50.0 µM 96.8%

O=[N+]([O-])C(/C=C(\Cl)[N+](=O)[O-])=C(Nc1ccccc1)Nc1ccccc1
inactive: [1]; [7] -23% | [2]; [7] -7% | [3]; [7] -16% | [4]; [7] 1% | [5]; [7] -33% | [6]; [7] 27%
active: [1]; [8] 98% | [1]; at 50.0 µM 86.8% | [2]; [8] 99% | [2]; at 50.0 µM 88.2% | [3]; [8] 98% | [3]; at 50.0 µM 86.8% | [4]; [8] 98% | [4]; at 50.0 µM 82.8% | [5]; [8] 99% | [5]; at 50.0 µM 85.8% | [6]; [8] 99% | [6]; at 50.0 µM 80.3%

C[N+]1(C)CCC(c2ccccc2)(c2ccccc2)C(=O)C1
inactive: [1]; [7] -12% | [1]; [8] -8% | [1]; at 50.0 µM 16.6% and 13.2% | [2]; [7] -15% | [2]; [8] -3% | [2]; at 50.0 µM 9.05% and 19.3% | [3]; [7] -8% | [3]; [8] -2% | [3]; at 50.0 µM 6.2% and 21.8% | [4]; [7] -9% | [4]; [8] -11% | [4]; at 50.0 µM 47.4% and -25.8% | [5]; [7] -22% | [5]; [8] -27% | [5]; at 50.0 µM -8.9% and 8.6% | [6]; [7] -10% | [6]; [8] -14% | [6]; at 50.0 µM 24.1% and -10.6%

O=C(O)c1ccc(Nc2cnc3ccc(C(F)(F)F)cc3n2)cc1
inactive: [1]; [7] 18% | [1]; [8] 16% | [1]; at 50.0 µM 60.9% | [2]; [7] 4% | [2]; [8] 12% | [2]; at 50.0 µM 41.2% | [3]; [7] 10% | [3]; [8] 13% | [3]; at 50.0 µM 18.2% | [4]; [7] 5% | [4]; [8] 12% | [4]; at 50.0 µM -0.05% | [5]; [7] 5% | [5]; [8] 12% | [5]; at 50.0 µM 4.9% | [6]; [7] 16% | [6]; [8] 16% | [6]; at 50.0 µM 6.7%

O=[N+]([O-])c1c(Cl)nc2ccccn12
inactive: [1]; [7] 2% | [1]; [8] 26% | [1]; at 50.0 µM 14.4% | [2]; [7] 3% | [2]; [8] 28% | [2]; at 50.0 µM 26.1% | [3]; [7] 2% | [3]; [8] 27% | [3]; at 50.0 µM 31.1% | [4]; [7] 2% | [4]; [8] 15% | [4]; at 50.0 µM -0.55% | [5]; [7] 0% | [5]; [8] 14% | [5]; at 50.0 µM -2.05% | [6]; [7] 2% | [6]; [8] 26%
active: [6]; at 50.0 µM 70.5%

CC(=O)OC1CC2C(C)(C)C(=O)C=C[C@]2(C)C2CCC3(C)C(=CC(=O)C3c3ccoc3)[C@]12C (stereo not given in full)
active: [3]; [8] 86% | [3]; at 50.0 µM 87%
inactive: [1]; [7] -4% | [1]; [8] 40% | [1]; at 50.0 µM 65.4% | [2]; [7] -8% | [2]; [8] 38% | [2]; at 50.0 µM 65.3% | [3]; [7] -1% | [4]; [7] 19% | [4]; [8] 52% | [4]; at 50.0 µM 18.7% | [5]; [7] 7% | [5]; [8] 58% | [5]; at 50.0 µM 56.9% | [6]; [7] -1% | [6]; [8] 52% | [6]; at 50.0 µM 56.4%
